Results filed as inconclusive are left out. Activity calls are given as the source filed them.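 The calls were made as follows: active = viability below 80% at one or more tested concentrations, flagged as toxic; inconclusive = replicate runs disagree on whether the viability criterion is met; inactive = viability at or above 80% at every dose.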
assay: viability reduction of Vero E6 cells – cell-based, M17 leucyl aminopeptidase campaign, cytotoxicity control for P. falciparum PFM17LAP inhibitor project, dose response (AID 588707); details: CellTiter-Glo luminescence, 72 h; series mostly up to 50 µM

Q: Which outcome does the source give for `Cc1cc(=O)[nH]c(SCC(=O)Nc2ccccc2)n1` here?
A: inactive

Q: With `O=C(Nc1ccc(Cl)cc1)Nc1ccccc1C(=O)O` as the molecule, how does the outcome read?
A: inactive

Q: With `O=C(CSc1nc(O)cc(=O)[nH]1)Nc1ccccc1` as the molecule, how does the outcome read?
A: inactive

Q: Which outcome does the source give for `COC(=O)c1c(NC(=O)C2CC=CCC2C(=O)O)sc(C)c1-c1ccc(C)cc1` (configuration not stated) here?
A: inactive

Q: Which outcome does the source give for `COc1ccc(-c2nnc(NC(=O)C3CC(C)=C(C)CC3C(=O)O)s2)cc1` (configuration not stated) here?
A: inactive

Q: Which outcome does the source give for `O=C1OCCC1Sc1nnc(NC2CCCCC2)s1` (configuration not stated) here?
A: inactive

Q: For `COC(=O)c1c(NC(=O)c2ccccc2C(=O)O)sc2c1CCCC2`, which outcome is on record?
A: inactive

Q: With `O=C(CSc1nccc(=O)[nH]1)Nc1ccc(N2CCOCC2)cc1` as the molecule, how does the outcome read?
A: inactive

Q: With `COC(=O)c1ccccc1NC(=O)c1ccc2c(Cl)c3c(nc2c1)CCC3` as the molecule, how does the outcome read?
A: inactive

Q: For `COc1cc(NC(=O)CSc2ccccc2)c(C(=O)O)cc1OC`, which outcome is on record?
A: inactive

Q: Which outcome does the source give for `COC(=O)c1cc(OC)c(OC)cc1NC(=O)c1sc2nc(C)ccc2c1N` here?
A: inactive

Q: With `CC(C)C[C@H](N)C(=O)NO` as the molecule, how does the outcome read?
A: inactive

Q: Which outcome does the source give for `NC(N)=NCCC[C@H](N)C(=O)NO` here?
A: inactive

Q: With `Cc1ccc(NC(=O)CSc2nc(O)cc(=O)n2Cc2ccccc2)cc1` as the molecule, how does the outcome read?
A: inactive

Q: For `O=C(O)c1ccccc1C(=O)Nc1nc2c(s1)CCCC2`, which outcome is on record?
A: inactive

Q: Which outcome does the source give for `O=C(CSc1ccccc1)Nc1cccc2c1C(=O)NC2=O` here?
A: inactive

Q: With `N[C@@H](Cc1c[nH]c2ccccc12)C(=O)NO` as the molecule, how does the outcome read?
A: inactive

Q: Which outcome does the source give for `Cc1cc(SCC(=O)Nc2ccccc2C(=O)O)nc2ccccc12` here?
A: inactive

Q: Which outcome does the source give for `COC(=O)c1c(NC(=O)C2CCCCC2C(=O)O)sc2c1CCC(c1ccccc1)C2` (configuration not stated) here?
A: inactive

Q: For `O=C(CSc1nccc(=O)[nH]1)Nc1ccc(Oc2ccccc2)cc1`, which outcome is on record?
A: inactive

Q: For `CC1=C(C)CC(C(=O)Nc2nc(-c3cc(C)ccc3C)c(C)s2)C(C(=O)O)C1` (configuration not stated), which outcome is on record?
A: inactive

Q: Which outcome does the source give for `COC(=O)c1ccccc1NC(=O)c1cc2cc3ccc(C)cc3nc2s1` here?
A: inactive

Reference: PubChem BioAssay AID588707 (Southern Research Specialized Biocontainment Screening …, 2011)
